Reference: PubChem BioAssay (Tox21)
Several values for one entry are separate records, joined by “and”; a condition that tells them apart may be missing. Equal values may be shown once. Results filed as inconclusive are left out. A call without a number means that no potency is given here. Activity calls are given as the source filed them. Unless noted, calls come from the whole dose curve; as a rule, active = well fitted curve in the direction sought with a large enough effect in the repeat runs; inconclusive = weak or mixed curves; inactive = no such curve, though single readings can be large; an effect the other way counts as inactive or inconclusive.

Tests used:
[1] = qHTS assay to identify aromatase inhibitors - cell viability counter screen (AID 743084);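 note: cells stimulated with testosterone during compound exposure; nearly all actives have a fitted effect of over 55% in size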
[2] = target: Aryl hydrocarbon receptor (Homo sapiens) (UniProt P35869); assay: qHTS assay to identify small molecule that activate the aryl hydrocarbon receptor (AhR) signaling pathway (AID 743085); note: nearly all actives have a fitted effect of over 15% in size; note: potency is the fitted concentration of half-maximal effect;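 for activation: HG2L7.5c1 human HepG2 liver cells with stably integrated DRE-driven firefly reporter; series mostly up to about 70 µM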
Procedure, shortened: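 Compounds were tested in HepG2 hepatocellular carcinoma cells harbouring a stably integrated luciferase gene under control of 20 DREs. Increased reporter signal after 24 h treatment at 37C was taken as AhR activation.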

[3] = qHTS assay to identify small molecule that activate the aryl hydrocarbon receptor (AhR) signaling pathway - cell viability counter screen (AID 743086);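 note: HepG2 liver cells carrying the AhR DRE luciferase reporter; series mostly up to about 70 µM; nearly all actives have a fitted effect of over 45% in size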
Procedure, shortened: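 HepG2-AhR-luc (HG2L7.5c1) cells, 4000/well, were preincubated 5 h at 37C, exposed to compound in qHTS format for 24 hr at 37C, then given CellTiter-Fluor for 30 min; viability was read as fluorescence in the reporter wells.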

[4] = target: Peroxisome proliferator-activated receptor gamma (Homo sapiens) (UniProt P37231); assay: qHTS assay to identify small molecule agonists of the peroxisome proliferator-activated receptor gamma (PPARg) signaling pathway (AID 743094; active = well fitted activation curve with a large enough effect in the signal ratio in the repeat runs, not every such curve was filed as active; the % refers to the signal ratio)
Procedure, shortened: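 Agonist activity was taken from a beta-lactamase reporter (FRET substrate, 1 h at room temperature) in HEK293H cells carrying a PPARg UAS-bla construct. Compounds in DMSO were incubated 17 h at 37C after a 5 h cell pre-incubation.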

[5] = target: Peroxisome proliferator-activated receptor gamma (Homo sapiens) (UniProt P37231); assay: qHTS assay to identify small molecule antagonists of the peroxisome proliferator-activated receptor gamma (PPARg) signaling pathway (AID 743191; calls by dose curve; note: series mostly up to about 63 µM; nearly all actives have a fitted effect of over 30% in size)
Procedure, shortened: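 GeneBLAzer PPARg UAS-bla HEK293H cells carrying a UAS-driven beta-lactamase reporter were plated at 3000 cells/well, preincubated 5 h at 37C, then given compound for 17 h at 37C; LiveBLAzer B/G FRET substrate was read after 1 h at room temperature.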

[6] = qHTS assay to identify small molecule antagonists of the peroxisome proliferator-activated receptor gamma (PPARg) signaling pathway - cell viability counter screen (AID 743194); conditions: Potency: co-treated with 50 nM rosiglitazone unless noted; note: nearly all actives have a fitted effect of over 55% in size
Procedure, shortened: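 PPARg-UAS-bla HEK293H cells were plated, rested 5 h at 37 C, then treated with compounds plus rosiglitazone (50 nM final) for 17 h at 37 C; viability was then read by CellTiter-Glo luminescence after 30 min at room temperature.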

[7] = qHTS assay for small molecule agonists of the antioxidant response element (ARE) signaling pathway (AID 743202; active = well fitted activation curve with a large enough effect in the signal ratio in the repeat runs, not every such curve was filed as active; the % refers to the signal ratio)
Procedure, shortened: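 Following a 16 h, 37 C exposure of reporter HepG2 cells (ARE-driven beta-lactamase, 2,000 cells/well) to compounds, FRET substrate was applied for 2 h at room temperature and fluorescence intensity recorded.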

[8] = qHTS assay for small molecule agonists of the antioxidant response element (ARE) signaling pathway - cell viability counter screen (AID 743203; calls by dose curve; note: nearly all actives have a fitted effect of over 55% in size)
Procedure, shortened: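 Viability counter screen: CellTiter-Glo luminescence, read after 30 min at room temperature, in ARE-bla HepG2 wells. Compound exposure lasted 16 h at 37C/5% CO2, following a 5 h pre-incubation of the cells after plating.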

[9] = qHTS assay for small molecule activators of the heat shock response signaling pathway (AID 743210; active = well fitted activation curve with a large enough effect in the signal ratio in the repeat runs, with a control signal flat, not every such curve was filed as active; the % refers to the signal ratio; note: series mostly up to about 63 µM)
Procedure, shortened: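 Heat shock element–beta-lactamase HeLa reporter cells; qHTS with compounds for 5 h at 37 C; detection by FRET substrate fluorescence after 2.5 h at RT.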

[10] = qHTS assay to identify small molecule agonists of the peroxisome proliferator-activated receptor delta (PPARd) signaling pathway - cell viability counter screen (AID 743211); note: nearly all actives have a fitted effect of over 55% in size
Procedure, shortened: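 Counter screen for cytotoxicity run in parallel with the PPARd reporter screen. Beta-lactamase reporter HEK293H cells exposed to compounds 17 h; ATP-based CellTiter-Glo luminescence quantified viability.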

[11] = target: Peroxisome proliferator-activated receptor delta (Homo sapiens) (UniProt Q03181); assay: qHTS assay to identify small molecule agonists of the peroxisome proliferator-activated receptor delta (PPARd) signaling pathway (AID 743212; calls by dose curve)
Procedure, shortened: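 Beta-lactamase reporter read by fluorescence (LiveBLAzer B/G FRET, 2 h, room temperature). Test agents, in DMSO, incubated at 37 C with PPARd-bla HEK293H cells.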

[12] = qHTS assay to identify small molecule antagonists of the peroxisome proliferator-activated receptor delta (PPARd) signaling pathway - cell viability counter screen (AID 743213); note: nearly all actives have a fitted effect of over 50% in size
Procedure, shortened: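 In this counter screen, HEK293H cells carrying a UAS-beta-lactamase reporter are co-treated with test compounds and 300 nM L165041 (final) for 17 h at 37 C; cell viability is quantified by CellTiter-Glo luminescence.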

[13] = target: Peroxisome proliferator-activated receptor delta (Homo sapiens) (UniProt Q03181); assay: qHTS assay to identify small molecule antagonists of the peroxisome proliferator-activated receptor delta (PPARd) signaling pathway (AID 743215; active = well fitted inhibition curve with a large enough effect in the signal ratio in the repeat runs, not every such curve was filed as active; the % refers to the signal ratio;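 note: cells stimulated with agonist L165041 at 300 nM final during compound exposure; series mostly up to about 62 µM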)
Procedure, shortened: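 Agonist L165041 (300 nM final) added with compound to PPARd-bla HEK293H UAS-bla reporter cells; 17 h incubation at 37 C. Read-out: LiveBLAzer FRET substrate, 2 h at room temperature, fluorescence intensity.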

[14] = qHTS assay to identify small molecule agonists of the farnesoid-X-receptor (FXR) signaling pathway - cell viability counter screen (AID 743218); note: nearly all actives have a fitted effect of over 45% in size
Procedure, shortened: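 Viability counter screen in the same wells: CellTiter-Glo luminescence, 30 min room-temperature incubation, measured after the beta-lactamase read. Cells were GeneBLAzer FXR-UAS-bla HEK 293T, compound-treated 16 h at 37C.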

[15] = qHTS assay to identify small molecule antagonists of the farnesoid-X-receptor (FXR) signaling pathway - cell viability counter screen (AID 743221; active = well fitted cell-killing curve with a large enough effect in the repeat runs, not every such curve was filed as active; note: nearly all actives have a fitted effect of over 50% in size)
Procedure, shortened: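 Multiplexed counter screen: viability of FXR-bla HEK 293T cells under agonist stimulation by chenodeoxycholic acid (50 uM, final) and test compound for 16 h at 37 C, measured by CellTiter-Glo luminescence in the reporter wells.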

[16] = target: Vitamin D3 receptor (Homo sapiens) (UniProt P11473); assay: qHTS assay to identify small molecule agonists of the vitamin D receptor (VDR) signaling pathway (AID 743222; calls by dose curve)
Procedure, shortened: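 Agonist mode, beta-lactamase reporter: fluorescence from LiveBLAzer B/G FRET substrate (2 h, room temperature) read after 16 h compound treatment at 37 C of VDR-bla cells, which were pre-incubated 4 h after seeding.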

[17] = qHTS assay for small molecule activators of the heat shock response signaling pathway - cell viability counter screen (AID 743209); note: nearly all actives have a fitted effect of over 50% in size
Procedure, shortened: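 Cytotoxicity counter screen run in the same wells as the heat-shock bla reporter assay: HeLa HSE-bla cells, 5 h compound exposure at 37 C, viability read by CellTiter-Glo luminescence.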

[18] = target: Vitamin D3 receptor (Homo sapiens) (UniProt P11473); assay: qHTS assay to identify small molecule antagonists of the vitamin D receptor (VDR) signaling pathway (AID 743223; active = well fitted inhibition curve with a large enough effect in the signal ratio in the repeat runs, not every such curve was filed as active; the % refers to the signal ratio)
Procedure, shortened: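 Cells carrying a VDR-driven beta-lactamase reporter (VDR-bla) were co-treated with compound and 3 nM final 1alpha,25-dihydroxyvitamin D3 for 16 h at 37C; reporter activity was measured as FRET substrate fluorescence after 2 h at room temperature.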

[19] = target: Bile acid receptor (Homo sapiens) (UniProt Q96RI1); assay: qHTS assay to identify small molecule antagonists of the farnesoid-X-receptor (FXR) signaling pathway (AID 743217; active = well fitted inhibition curve with a large enough effect in the signal ratio in the repeat runs, not every such curve was filed as active; the % refers to the signal ratio)
Procedure, shortened: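 Antagonist mode: chenodeoxycholic acid at 50 uM final stimulates a UAS-driven beta-lactamase reporter in HEK 293T FXR-bla cells during 16 h, 37C compound exposure. Read-out is FRET substrate fluorescence after 2 h at room temperature.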

[20] = target: Bile acid receptor (Homo sapiens) (UniProt Q96RI1); assay: qHTS assay to identify small molecule agonists of the farnesoid-X-receptor (FXR) signaling pathway (AID 743220; active = well fitted activation curve with a large enough effect in the signal ratio in the repeat runs, not every such curve was filed as active; the % refers to the signal ratio)
Procedure, shortened: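 FXR-UAS-bla HEK 293T cells carrying a UAS-driven beta-lactamase reporter were plated for 5 h at 37C/5% CO2, then exposed to DMSO-dissolved Tox21 10K compounds for 16 h at 37C. A LiveBLAzer B/G FRET substrate was loaded for 2 h at room temperature before fluorescence reading.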

Peroxisome proliferator-activated receptor delta (Homo sapiens), sequence (Q03181 whole entry, looked up): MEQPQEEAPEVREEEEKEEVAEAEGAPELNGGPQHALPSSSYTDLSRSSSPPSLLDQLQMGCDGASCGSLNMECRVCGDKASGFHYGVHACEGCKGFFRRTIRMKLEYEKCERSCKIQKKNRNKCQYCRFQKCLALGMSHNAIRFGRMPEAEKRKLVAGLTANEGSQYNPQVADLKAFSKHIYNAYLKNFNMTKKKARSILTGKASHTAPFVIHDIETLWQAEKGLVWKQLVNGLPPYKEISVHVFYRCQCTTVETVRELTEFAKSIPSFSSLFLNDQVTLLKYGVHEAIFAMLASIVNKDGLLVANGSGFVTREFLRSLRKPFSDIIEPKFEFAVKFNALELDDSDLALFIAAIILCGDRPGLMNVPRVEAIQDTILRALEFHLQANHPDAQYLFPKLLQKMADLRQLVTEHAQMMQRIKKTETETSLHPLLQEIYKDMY
Aryl hydrocarbon receptor (Homo sapiens), sequence (P35869 whole entry, looked up): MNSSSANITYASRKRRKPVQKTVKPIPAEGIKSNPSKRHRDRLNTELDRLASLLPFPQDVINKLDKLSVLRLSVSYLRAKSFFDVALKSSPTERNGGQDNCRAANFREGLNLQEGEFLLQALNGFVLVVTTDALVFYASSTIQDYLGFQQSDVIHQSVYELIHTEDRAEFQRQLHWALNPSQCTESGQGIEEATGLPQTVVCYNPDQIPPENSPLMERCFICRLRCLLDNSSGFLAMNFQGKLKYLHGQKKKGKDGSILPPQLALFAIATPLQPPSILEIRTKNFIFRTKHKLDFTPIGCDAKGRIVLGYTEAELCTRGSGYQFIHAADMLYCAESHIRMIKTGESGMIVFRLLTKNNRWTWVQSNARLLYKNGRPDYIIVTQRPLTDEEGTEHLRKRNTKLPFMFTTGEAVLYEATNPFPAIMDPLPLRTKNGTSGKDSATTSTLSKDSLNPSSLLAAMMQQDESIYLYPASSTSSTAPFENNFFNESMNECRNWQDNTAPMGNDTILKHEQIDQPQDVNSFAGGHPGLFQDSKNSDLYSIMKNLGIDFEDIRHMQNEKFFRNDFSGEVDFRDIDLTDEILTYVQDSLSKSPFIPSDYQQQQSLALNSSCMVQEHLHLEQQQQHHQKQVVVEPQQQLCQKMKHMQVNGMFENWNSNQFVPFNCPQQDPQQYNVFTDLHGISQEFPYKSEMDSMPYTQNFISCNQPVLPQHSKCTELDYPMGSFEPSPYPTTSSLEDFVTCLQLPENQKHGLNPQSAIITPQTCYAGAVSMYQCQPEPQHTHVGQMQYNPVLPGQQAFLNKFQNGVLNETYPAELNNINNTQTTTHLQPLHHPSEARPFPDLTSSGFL
Vitamin D3 receptor (Homo sapiens), sequence (P11473 whole entry, looked up): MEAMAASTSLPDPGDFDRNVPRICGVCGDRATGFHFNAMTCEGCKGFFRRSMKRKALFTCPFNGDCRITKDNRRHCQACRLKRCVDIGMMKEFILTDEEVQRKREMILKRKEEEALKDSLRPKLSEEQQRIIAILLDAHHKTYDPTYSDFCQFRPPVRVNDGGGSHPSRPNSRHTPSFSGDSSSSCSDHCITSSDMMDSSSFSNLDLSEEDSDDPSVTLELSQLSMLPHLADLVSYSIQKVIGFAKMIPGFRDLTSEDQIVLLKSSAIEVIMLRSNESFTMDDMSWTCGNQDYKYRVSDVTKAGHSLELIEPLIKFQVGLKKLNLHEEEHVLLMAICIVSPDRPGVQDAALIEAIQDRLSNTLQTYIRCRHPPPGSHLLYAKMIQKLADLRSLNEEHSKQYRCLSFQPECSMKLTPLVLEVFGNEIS
Bile acid receptor (Homo sapiens), sequence (Q96RI1 whole entry, looked up): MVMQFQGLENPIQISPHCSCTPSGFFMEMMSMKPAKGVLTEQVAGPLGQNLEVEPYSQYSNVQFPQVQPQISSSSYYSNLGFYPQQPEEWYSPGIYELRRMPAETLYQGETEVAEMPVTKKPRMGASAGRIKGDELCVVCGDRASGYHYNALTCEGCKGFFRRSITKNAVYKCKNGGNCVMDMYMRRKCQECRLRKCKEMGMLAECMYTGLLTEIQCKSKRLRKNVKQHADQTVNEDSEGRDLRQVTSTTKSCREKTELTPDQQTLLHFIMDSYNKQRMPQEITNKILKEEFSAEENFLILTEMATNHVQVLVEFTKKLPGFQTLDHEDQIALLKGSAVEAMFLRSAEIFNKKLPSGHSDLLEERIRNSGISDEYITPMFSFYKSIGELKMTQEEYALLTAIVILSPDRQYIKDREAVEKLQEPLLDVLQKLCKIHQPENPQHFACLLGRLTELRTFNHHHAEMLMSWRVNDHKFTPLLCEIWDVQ
Peroxisome proliferator-activated receptor gamma (Homo sapiens), sequence (P37231 whole entry, looked up): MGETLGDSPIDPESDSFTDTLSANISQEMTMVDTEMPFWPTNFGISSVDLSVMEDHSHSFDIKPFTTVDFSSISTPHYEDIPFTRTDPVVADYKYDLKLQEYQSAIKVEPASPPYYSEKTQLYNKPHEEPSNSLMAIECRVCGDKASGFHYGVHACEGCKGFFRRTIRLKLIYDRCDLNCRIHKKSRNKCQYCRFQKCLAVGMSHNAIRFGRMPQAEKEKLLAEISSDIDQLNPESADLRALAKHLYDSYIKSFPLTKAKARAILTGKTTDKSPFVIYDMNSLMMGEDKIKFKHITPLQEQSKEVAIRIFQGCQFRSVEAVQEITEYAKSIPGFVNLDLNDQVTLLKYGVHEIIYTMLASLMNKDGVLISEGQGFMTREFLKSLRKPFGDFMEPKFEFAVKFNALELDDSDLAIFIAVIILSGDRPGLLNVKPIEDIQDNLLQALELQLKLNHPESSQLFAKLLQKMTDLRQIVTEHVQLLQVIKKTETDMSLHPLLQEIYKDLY

Compound	Potency [1]	Potency [2]	Potency [3]	Potency [4]	Potency [5]	Potency [6]	Potency [7]	Potency [8]	Potency [9]	Potency [10]	Potency [11]	Potency [12]	Potency [13]	Potency [14]	Potency [15]	outcome [16]	Potency [17]	Potency [18]	Potency [19]	Potency [20]
Cc1nnc(NS(=O)(=O)c2ccc(N)cc2)s1	inactive	inactive	inactive	inactive	inactive	inactive	inactive	inactive	inactive	inactive	inactive	inactive	inactive	inactive	inactive	inactive	–	–	–	–
CCCCCNCCCCC	inactive	inactive	inactive	inactive	inactive	inactive	inactive	inactive	inactive	inactive	–	inactive	inactive	inactive	inactive	inactive	inactive	inactive	–	–
Cc1ccncc1	inactive	inactive	inactive	inactive	inactive	inactive	inactive	inactive	inactive	inactive	–	inactive	–	inactive	inactive	inactive	inactive	inactive	–	–
Nc1cccc(N)n1	inactive	52.6 µM (active) and 61.1 µM (active)	inactive	inactive	inactive	inactive	inactive	inactive	inactive	inactive	–	inactive	inactive	inactive	inactive	inactive	–	inactive	–	–
COc1ccc(N)c(OC)c1	inactive	inactive	inactive	inactive	inactive	inactive	inactive	inactive	inactive	inactive	inactive	inactive	–	inactive	inactive	inactive	–	inactive	–	–
Cc1cc(CC(=O)O)n(C)c1C(=O)c1ccc(Cl)cc1	inactive	inactive	inactive	inactive	inactive	inactive	inactive	inactive	inactive	inactive	inactive	inactive	inactive	inactive	inactive	inactive	inactive	inactive	inactive	inactive
CC(C=O)Cc1ccc(C(C)(C)C)cc1 (stereo unspecified)	inactive	inactive	inactive	inactive	inactive	inactive	inactive	inactive	inactive	inactive	inactive	inactive	inactive	inactive	inactive	inactive	–	–	inactive	inactive
CCn1cc(C(=O)O)c(=O)c2cc3c(cc21)OCO3	inactive	inactive	inactive	–	–	inactive	inactive	inactive	inactive	inactive	–	inactive	inactive	inactive	inactive	inactive	inactive	inactive	inactive	inactive
